Records with an inconclusive call do not appear. A call without a number means that no potency is given here. Calls of active or inactive are those of the source. The call rests on the fitted dose curve; in most records, active means well fitted curve in the direction sought with a large enough effect; inconclusive means small, poorly fitted or top-dose-only effect, or another doubt; inactive means no such curve, though single readings can be large; an effect the other way counts as inactive or inconclusive.
Experiments:
[1] = HEK293 18hr Apoptosis Induction qHTS against the NCATS CANVASS Library (AID 1347357)
Method in brief: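 HEK293 cells (500 per well, DMEM with 10% FBS) were treated with natural products, incubated 18 hours at 37 degrees C, then caspase-3/7 activity was read by Caspase-Glo luminescence after 15 min at room temperature.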

[2] = HPAF-II 12hr Apoptosis Induction qHTS against the NCATS CANVASS Library (AID 1347358)
Method in brief: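 HPAF-II cells (500/well, DMEM + 10% FBS) were exposed to compounds for 12 hours at 37 degrees C. Caspase-3/7 activity was then read by Caspase-Glo 3/7 luminescence after 15 min at room temperature.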

[3] = HEK293 24hr Apoptosis Induction qHTS against the NCATS CANVASS Library (AID 1347359)
Method in brief: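 HEK293 cells, 500 per well, exposed to an 11-point compound series for 24 hours at 37 degrees C. Caspase 3/7 activity read by Caspase-Glo luminescence (DEVD substrate) after 15 min at room temperature.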

[4] = HPAF-II 18hr Apoptosis Induction qHTS against the NCATS CANVASS Library (AID 1347360)
Method in brief: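 HPAF-II cells (500/well, DMEM + 10% FBS) were exposed to compounds for 18 hours at 37 degrees C. Caspase-3/7 activity was then read by Caspase-Glo 3/7 luminescence after 15 min at room temperature.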

[5] = HEK293 12hr Apoptosis Induction qHTS against the NCATS CANVASS Library (AID 1347361)
Method in brief: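 Read-out: Caspase-Glo 3/7 luminescence (DEVD substrate), 15 min RT. Preceded by 12 h compound exposure of HEK293, 500 cells/well, 11-pt qHTS titration; doxorubicin titration as control.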

[6] = molecular target: Luciferin 4-monooxygenase (Photinus pyralis) (UniProt P08659); assay: Firefly luciferase counterscreen qHTS: Assay Interference Panel against the NCATS CANVASS Library (AID 1347363); further: series mostly up to about 57 µM
Method in brief: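 Purified P. pyralis luciferase (0.04 ug/mL, 4x reagent) added to Tris-acetate buffer with 0.013 mM D-luciferin, 0.013 mM ATP and 13.3 mM Mg-acetate; compounds preincubated 15 min, then luminescence read after 5 min, RT.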

[7] = qHTS for ATAD5 Agonist screened against the NCATS CANVASS Library (AID 1347367);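 further: luciferase reporter driven by ATAD5 which rises upon DNA damage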
Method in brief: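 HEK293T cells stably carrying an ATAD5-controlled luciferase reporter (2000 cells/well) attached for 5 hr, then received compounds in an 11-point series for 16hr at 37C. Luminescence was read after a 30 min room-temperature reagent step.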

[8] = J3T Cancer Cell Toxicity qHTS against the NCATS CANVASS Library (AID 1347371); further: potency means the concentration at half of the fitted maximal effect
Method in brief: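 J3T dog glioma cells (500 cells/well) were exposed to compounds in an 11-point series for 72 hr at 37C, 5% CO2. Cytotoxicity was read as ATP content by CellTiterGlo luminescence.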

[9] = molecular target: Nuclear receptor subfamily 1 group I member 3 (Homo sapiens) (UniProt Q14994); assay: qHTS for Constitutive Androstane Receptor (CAR) Agonist screened against the NCATS CANVASS Library (AID 1347373);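 further: every well also contained 1.5 µM PK11195 alongside the test compound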
Method in brief: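 HepG2 cells stably expressing hCAR and a CYP2B6-2.2kb luciferase reporter were treated for 24hr at 37C with compounds (11-point qHTS) in the presence of 1.5uM PK11195. Reporter activation was read by ONE-Glo luminescence.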

[10] = qHTS for Hypoxia signaling pathway (HIF-1) agonists against the NCATS CANVASS Library (AID 1347375)
Method in brief: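 HRE-bla ME-180 cells (beta-lactamase reporter under hypoxia responsive element) in 0.5% dialyzed FBS medium, 5 h at 37C, then compound 17 h, 11-point qHTS series. CCF4-AM FRET substrate 2 h RT; 460/530 nm emission read.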

[11] = 10-beta competent E. coli microbial cell viability qHTS against the NCATS CANVASS Library (AID 1347376); further: series mostly up to about 46 µM
Method in brief: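 10-beta competent E. coli (0.9 OD culture diluted to 0.2 OD) exposed to compounds in an 11-point qHTS series, incubated overnight at 37C, 5% CO2. Viability read as ATP by BacTiter-Glo luminescence after 20 min at room temperature.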

[12] = DH5-alpha competent E. coli microbial cell viability qHTS against the NCATS CANVASS Library (AID 1347377); conditions: outcome: dose series up to 46.1 µM unless noted
Method in brief: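 DH5-alpha E. coli suspension (0.9 OD culture diluted to 0.2 OD) exposed to compounds in an 11-point series, overnight at 37C, 5% CO2. Viability read as ATP by BacTiter-Glo luminescence after 20 min at room temperature.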

[13] = Cytotoxicity qHTS for assessment of Hepg2 cells membrane integrity screened against the NCATS CANVASS Library (AID 1347387)
Method in brief: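 HepG2 cells (2000/well) attached overnight at 37C, then received compounds in an 11-point series at 0.59 nM - 46 uM final for 5 hr. LDH release was detected fluorometrically (ex 560/em 590 nm) with CytoTox-ONE reagent after 10 min at room temperature.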

[14] = qHTS for activators of dead-cell proteases activity screened against the NCATS CANVASS Library (AID 1347392);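 further: luminescence from protease leaking out of membrane-damaged cells cleaving impermeant substrate; rising signal means more cytotoxicity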
Method in brief: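 HepG2 cells, 2000/well, attached 18 h at 37C, then exposed to compounds (11-point qHTS) for 5 h. Dead-cell protease release read as luminescence from cell-impermeant AAF-aminoluciferin substrate after 15 min at room temperature.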

[15] = Redox Reaction Profiling qHTS: Assay Interference Panel against the NCATS CANVASS Library (AID 1347401); further: potency means the concentration at half of the fitted maximal effect
Method in brief: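 Compounds in 11-point series incubated with 5 uM resazurin and 200 uM DTT in 50 mM HEPES pH 7.3, 50 mM NaCl. Resorufin fluorescence (Ex 525/Em 598) read before and after 15 min in the dark.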

Sequence of Luciferin 4-monooxygenase (Photinus pyralis) (P08659 whole entry, looked up): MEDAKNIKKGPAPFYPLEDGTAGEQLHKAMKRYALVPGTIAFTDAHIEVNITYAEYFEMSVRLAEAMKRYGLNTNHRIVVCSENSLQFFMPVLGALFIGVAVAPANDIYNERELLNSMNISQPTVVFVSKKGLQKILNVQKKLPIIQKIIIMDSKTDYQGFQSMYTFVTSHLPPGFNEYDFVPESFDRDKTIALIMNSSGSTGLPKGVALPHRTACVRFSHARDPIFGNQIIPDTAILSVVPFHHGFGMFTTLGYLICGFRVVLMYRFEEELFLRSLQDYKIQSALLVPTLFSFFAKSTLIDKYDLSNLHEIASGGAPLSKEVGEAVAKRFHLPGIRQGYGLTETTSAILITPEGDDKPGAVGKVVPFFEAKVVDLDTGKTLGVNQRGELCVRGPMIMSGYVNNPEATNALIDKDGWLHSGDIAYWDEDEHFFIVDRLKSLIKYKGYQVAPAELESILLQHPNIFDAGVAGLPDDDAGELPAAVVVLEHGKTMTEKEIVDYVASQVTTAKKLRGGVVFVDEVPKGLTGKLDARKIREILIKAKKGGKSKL
Sequence of Nuclear receptor subfamily 1 group I member 3 (Homo sapiens) (Q14994 whole entry, looked up): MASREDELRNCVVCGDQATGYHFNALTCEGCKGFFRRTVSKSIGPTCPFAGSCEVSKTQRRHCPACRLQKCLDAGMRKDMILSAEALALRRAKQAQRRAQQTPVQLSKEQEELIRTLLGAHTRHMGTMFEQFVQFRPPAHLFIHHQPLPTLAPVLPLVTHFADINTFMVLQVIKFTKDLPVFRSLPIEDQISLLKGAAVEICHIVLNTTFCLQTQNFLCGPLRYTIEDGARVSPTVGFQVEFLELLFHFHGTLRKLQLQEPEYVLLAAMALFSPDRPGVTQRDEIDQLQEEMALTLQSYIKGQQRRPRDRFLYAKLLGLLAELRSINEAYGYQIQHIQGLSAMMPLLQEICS

SMILES | outcome [1] | outcome [2] | outcome [3] | outcome [4] | outcome [5] | Potency [6] | Potency [7] | Potency [8] | Potency [9] | outcome [10] | outcome [11] | outcome [12] | outcome [13] | outcome [14] | Potency [15]
C/C=C1/CN2CC[C@@]34c5ccccc5N(C)[C@@H]3[C@@H]2C[C@@H]1[C@H]4C(=O)OC | inactive | inactive | inactive | inactive | inactive | inactive | inactive | inactive | inactive | inactive | inactive | inactive | inactive | inactive | inactive
CCC(=O)N[C@@H](C[C@H](C)C(Cl)(Cl)Cl)C(=O)N1C(=O)C=C(OC)[C@@H]1C[C@H](C)C(Cl)Cl | inactive | inactive | inactive | inactive | inactive | inactive | inactive | inactive | inactive | inactive | inactive | – | inactive | inactive | inactive
CCCC[C@@H](C)/C=C1/CN2CCC[C@H]2[C@@](C)(O)[C@@H]1O | inactive | inactive | inactive | inactive | inactive | inactive | inactive | inactive | inactive | inactive | inactive | inactive | inactive | inactive | inactive
C=C(C)[C@H]1C(=O)c2c3c(cc4c5c(n1c24)[C@@]1(C)[C@@H](CC[C@H]2[C@](C)(/C=C/C=C(\C)C(=O)O)[C@@H](O)CC[C@@]21C)C5)C1=CC(C)(C)OC(C)(C)[C@H]1[C@@H]3O | inactive | – | inactive | – | inactive | inactive | inactive | inactive | inactive | – | inactive | inactive | – | – | 19.2 µM (active)
C1=C2CCCN[C@H]2C2CC1[C@H]1CCCCN1C2 (some centres undefined) | inactive | inactive | inactive | inactive | inactive | inactive | inactive | inactive | inactive | inactive | inactive | inactive | inactive | inactive | inactive
CC[C@@H]1CN2CCC3(Nc4cccc(OC)c4C3=O)[C@@H]2C[C@@H]1/C(=C\OC)C(=O)OC (some centres undefined) | inactive | inactive | inactive | inactive | inactive | inactive | inactive | inactive | inactive | inactive | inactive | inactive | inactive | inactive | inactive
CC[C@H]1CN2CCc3c([nH]c4cccc(OC)c34)[C@@H]2C[C@@H]1/C(=C\OC)C(=O)OC | inactive | inactive | inactive | inactive | inactive | inactive | inactive | inactive | inactive | inactive | inactive | inactive | inactive | inactive | inactive
C/C=C1/CN2CC[C@]34C(=C(C(=O)OC)[C@H]1C[C@H]23)Nc1ccccc14 | inactive | inactive | inactive | inactive | inactive | inactive | inactive | inactive | inactive | inactive | inactive | inactive | inactive | inactive | inactive
C/C(=C\[C@H](C)C(=O)C[C@H](O)CC1CC(=O)NC(=O)C1)[C@@H]1OC(=O)/C=C/CC/C=C/C=C/[C@@H]1C | inactive | inactive | inactive | inactive | inactive | inactive | inactive | 0.264 µM (active) | inactive | inactive | inactive | inactive | inactive | inactive | 24.1 µM (active)
C=CC(C)(C)[C@@]12C[C@H]3C(=O)N/C(=C/c4cnc[nH]4)C(=O)N3[C@@H]1Nc1ccccc12 | inactive | inactive | inactive | inactive | inactive | inactive | inactive | inactive | inactive | inactive | inactive | inactive | inactive | inactive | inactive
CO[C@H]1[C@H](O[C@H]2CC[C@]3(C=O)[C@H]4CC[C@]5(C)[C@@H](C6=CC(=O)OC6)CC[C@]5(O)[C@@H]4CC[C@]3(O)C2)O[C@H](C)[C@H](O)[C@@H]1OC | inactive | inactive | inactive | inactive | inactive | inactive | inactive | 0.372 µM (active) | inactive | inactive | inactive | inactive | inactive | inactive | inactive
